Data as given in publication PMC5540273 (PLoS ONE, 2017).

These compounds were tested on ULK3. Details: concentration: 1 μM, replicates: in singlicate; n = 1.
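Further: KINOMEscan kinase panel screen.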

Row | SMILES | %Inh
1 | COc1ccc(NC(=O)c2ccoc2)cc1-c1ccc(C(=O)NCC2CC2)cc1 [GW810437] | 41%
2 | O=C(Nc1n[nH]c2nc(-c3ccccc3O)ccc12)C1CC1 [SB-711880] | 16%
3 | CNc1nccc(-c2ccc3c(N)n[nH]c3c2)n1 [GSK2206003] | 9%
4 | c1ccc(Oc2ccc(Nc3ccnc4cc(-c5ccc(CN6CCCCC6)o5)ccc34)cc2)nc1 [GW567143] | 15%
5 | Cc1ccc(NC(=O)c2ccc(Cl)c(Cl)c2)cc1-c1ccc(C(=O)Nc2ccncc2)cc1 [GSK1398460] | 6%
6 | CC(C)(C)c1ccc(C(=O)Nc2cn3cc(-n4ccnc4)ccc3n2)cc1 | 10%
7 | Cl.Cl.NCC(NC(=O)c1cc(-c2cccnc2)c(-c2ccnc3[nH]ccc23)s1)c1ccccc1 (stereo not shown) [GSK1323434] | 0%
8 | Cc1ccc(Nc2ccnc(Nc3ccc(C)c(F)c3)n2)cc1O.Cl [GW582868] | 10%
9 | O=C(Nc1n[nH]c2nc(-c3cccc(O)c3)ccc12)C1CC1 [SB-711805] | 7%
10 | COc1cccc(NC(=O)NCCNc2ccnc(Nc3ccc(F)cc3)n2)c1 [GSK1379879] | 26%
11 | Cc1cc(-c2c(-c3ccc(F)cc3)ncn2CCCN2CCOCC2)nc(N)n1 [SB-222517] | 18%
12 | COc1ccc(C)c(Nc2ccnc(Nc3ccc(-c4cnc[nH]4)cc3)n2)c1.Cl [GW784041] | 6%
13 | CN(C)CCNS(=O)(=O)c1ccc(-c2ccnc3[nH]ccc23)cc1 [GSK977620] | 27%
